From the supplement of paper PMC13380429

Legend:
[1] = system: Vero E6 infected with SARS-CoV-2; test: morphology score (similarity to uninfected cells); higher = more like uninfected cells; details: 24 h
[2] = system: Vero E6 infected with SARS-CoV-2; test: SARS-CoV-2 infection rate relative to infected DMSO; higher = more infection, active = 60 or less; details: 24 h

Row | SMILES | morphology score [1] | SARS-CoV-2 infection rate [2]
1 | CCNCCCNCCCCNCCCNCC (0.833333 µM) | 0.312 | 80.5% (inactive)
2 | NC(=O)CN1Cc2ccccc2OC1=O [caroxazone] (10 µM) | 0.0974 | 100% (inactive)
3 | CN1C(=O)c2c(nn(Cc3ccc(-c4cccc(F)n4)cc3)c2Nc2ccccc2)N2C1=N[C@@H]1CCC[C@@H]12 (10 µM) | 0.38 | 105% (inactive)
4 | C[C@H]1O[C@@H](O[C@H]2[C@@H](O)C[C@H](O[C@H]3[C@@H](O)C[C@H](O[C@H]4CC[C@@]5(C)[C@H](CC[C@@H]6[C@@H]5C[C@@H](O)[C@]5(C)[C@@H](C7=CC(=O)OC7)CC[C@]65O)C4)O[C@@H]3C)O[C@@H]2C)C[C@H](O)[C@@H]1O [digoxin] (0.833333 µM) | -0.256 | 98% (inactive)
5 | CC(C)(C)NC(=O)[C@@H]1C[C@@H]2CCCC[C@@H]2CN1C[C@@H](O)[C@H](Cc1ccccc1)NC(=O)[C@H](CC(N)=O)NC(=O)c1ccc2ccccc2n1 [saquinavir] (10 µM) | 0.0775 | 106% (inactive)
6 | NC[C@H]1O[C@H](O[C@H]2[C@H](O[C@@H]3O[C@H](CO)[C@@H](O)[C@H]3O)[C@@H](O)[C@H](N)C[C@@H]2N)[C@H](N)[C@@H](O)[C@@H]1O [ribostamycin-sulfate] (10 µM) | 0.199 | 105% (inactive)
7 | CC(=O)O[C@@]12CO[C@@H]1C[C@H](O)[C@@]1(C)C(=O)[C@H](O)C3=C(C)[C@@H](O)C[C@@](O)([C@@H](OC(=O)c4ccccc4)[C@H]21)C3(C)C [10-deacetylbaccatin] (10 µM) | 0.18 | 109% (inactive)
